Here are results for 15 compounds from PubChem BioAssay.

Experiment [1] relates to TRPC4 beta (transient receptor potential cation channel C4), mouse. In words: TRPC4 cation channel opening, retest – cell-based, Fluo4 calcium, HEK293 TRPC4beta/mu-opioid, duplicates, 10 µM, confirmation (AID 2426;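 active = fluorescence ratio normalized to control raised more than 50% in primary screen plus both repeat runs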). Conditions: Fluo4 calcium fluorescence, at 10 µM; stronger effect = higher value.
The subject of experiment [2] is transient receptor potential cation channel C4 beta (TRPC4), mouse. In words: TRPC4 cation channel opening, second retest – cell-based, second round, Fluo4, HEK293 TRPC4beta/mu-opioid, 1 µM, confirmation (AID 2461;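 active = primary screen active and over 50% activation in each of two duplicate runs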). The conditions noted are these: Fluo4 calcium fluorescence, at 1 µM; stronger effect = higher value.
Experiment [3] deals with TRPC4 (transient receptor potential cation channel C4 beta), mouse. In words: potentiation of DAMGO EC20 TRPC4 response – cell-based, second round, Fluo-4, HEK293 TRPC4beta/mu-opioid, 1 µM, confirmation (AID 2554;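 active = primary screen hit whose fluorescence ratio, in both repeats, exceeds the weak agonist control mean by 3 SD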). Conditions: DAMGO EC20, Fluo-4 calcium flux, at 1 µM; stronger effect = higher value.
For experiment [4], the system named is TRPC4 beta (transient receptor potential cation channel C4), mouse. In words: potentiation of DAMGO EC20 TRPC4 response – cell-based, Fluo-4, HEK293 TRPC4beta/mu-opioid, confirmation (AID 2555;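 active = primary screen hit whose calcium fluorescence ratio, in both repeats, exceeds the weak agonist control mean by 3 SD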). The conditions noted are these: DAMGO EC20, Fluo-4 calcium flux, at 10 µM; stronger effect = higher value.
The target of experiment [5] is Short transient receptor potential channel 4 (Mus musculus) (UniProt Q9QUQ5). Put plainly: blockers of DAMGO-evoked TRPC4 calcium flux – cell-based, Fluo4, HEK293 TRPC4beta/mu-opioid, confirmation (AID 2636;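 active = calcium signal cut by more than 3 SD below the full-agonist control yet still positive, in both repeats and the earlier primary screen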). The conditions noted are these: at 10 µM; stronger effect = higher value.
The target is the same in experiment [6]. In words: blockers of DAMGO-evoked TRPC4 calcium flux – cell-based, second round, Fluo4, HEK293 TRPC4beta/mu-opioid, 1 µM, confirmation (AID 2637;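 active = calcium signal ratio cut to more than 3 SD under the fully stimulated control mean yet still positive, in both repeats and the primary screen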;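 as to inhibition: percent of integrated ratio relative to wells lacking test compound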). Conditions: at 1 µM; stronger effect = higher value.
Experiment [7] shares this target. In words: calcium entry via TRPC4 opening agents – cell-based, HEK293 TRPC4/mu-opioid, Fluo-4 calcium, dose response (AID 434937;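 active = primary screen activator hit with a dose response curve and TRPC4 channel activation at any tested dose; inactive = no activation, no dose response, or not a primary hit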).
The target is the same in experiment [8]. In words: potentiation of DAMGO-evoked TRPC4 calcium signal – cell-based, HEK293 TRPC4/mu-opioid, Fluo-4 calcium, EC20 DAMGO, dose response (AID 434941;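 active = earlier screen potentiator hit that boosts the TRPC4 ion channel at some dose, with a dose response; inactive = no potentiation, no dose response, or not a prior hit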;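 also: calcium entry triggered by an EC20 dose of DAMGO at the co-expressed mu-opioid receptor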).
Experiment [9] has as its target Short transient receptor potential channel 6 (Mus musculus) (UniProt Q61143). Put plainly: TRPC6 blockade by TRPC4 inhibitor hits – cell-based, HEK293, membrane potential dye, duplicate, selectivity assay for TRPC4 inhibitor project, confirmation (AID 434948;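 active = active in primary screen and both duplicates, each dropping signal beyond three positive-control SD with fluorescence still positive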). Conditions: HEK293 TRPC6, membrane potential dye fluorescence, at 10 µM, stimulated with maximal-effect acetylcholine; stronger effect = higher value.

For experiment [10] the target is unchanged. Put plainly: TRPC6 opening by TRPC4 activator hits – cell-based, HEK293, membrane potential dye, duplicate, selectivity assay for TRPC4 activator project, confirmation (AID 434950).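 As to activation: 0% = buffer only wells and 100% = acetylcholine maximal-effect wells.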 Conditions: HEK293 TRPC6, membrane potential fluorescence, at 10 µM; activation: stronger effect = higher value; outcome: activation.
For experiment [11] the target is unchanged. Put plainly: positive modulators of mouse TRPC6 channel – HEK293 cells, membrane potential dye, duplicate, selectivity assay for TRPC4 potentiator project, confirmation (AID 434952;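 active = compound raising the membrane signal above positive-control mean plus 3 SD in both repeats, and a primary screen hit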). The conditions noted are these: HEK293 TRPC6, membrane potential dye fluorescence, at 10 µM, maximal acetylcholine added after compound; stronger effect = higher value.
The target in experiment [12] is Short transient receptor potential channel 4 (Mus musculus) (UniProt Q9QUQ5). In words: calcium flux activators in TRPC4/5HT1a cells, counter-screen for TRPC4 activator project, cell-based, second counter screen, HEK293 TRPC4/5HT1a, Fluo-4 (AID 434977;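 active = calcium signal rise above buffer-control mean plus 5 SD in both duplicates, and also a hit in the primary screen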). Conditions: Fluo-4 calcium flux, at 10 µM; stronger effect = higher value.
The nature of experiment [13]: serotonin-gated TRPC4 signal block – cell-based, second counter screen, HEK293 TRPC4/5HT1a, Fluo-4, counter-screen for TRPC4 inhibitor project, confirmation (AID 434978;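 active = primary screen active whose calcium signal fell more than 3 SD beyond the full-serotonin control mean in both duplicate plates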;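 as to outcome: serotonin given first at submaximal then at maximal dose after compound preincubation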). Conditions: Fluo-4 calcium flux, at 10 µM, serotonin added to trigger calcium flux; stronger effect = higher value. A general note: The purpose of a counterscreen is to sort out artefacts and off-target activity.

Experiment [14] has as its system TRPC4 (mouse), co-expressed with 5HT1a in HEK293. In words: enhancement of serotonin-evoked TRPC4 response – cell-based, second counter screen, HEK293 TRPC4/5HT1a, Fluo-4, counter-screen for TRPC4 potentiator project, confirmation (AID 434979;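 active = signal rise over 3 SD above mean of control wells given weak agonist, in both repeats and first screen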). Conditions: Fluo-4 calcium flux, at 10 µM, serotonin added at its EC20 dose; stronger effect = higher value.
A short description of experiment [15]: nonspecific calcium rise without TRPC4 – cell-based, HEK293 mu-opioid receptor line, counter-screen for TRPC4 activator project, confirmation (AID 449723;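 active = hit in primary screen, with calcium signal over 5 SD above buffer well mean in both duplicates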;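 also: counter screen cells carry the mu-opioid receptor alone and lack TRPC4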). Conditions: HEK293 mu-opioid cells, Fluo-4 calcium fluorescence, at 10 µM; stronger effect = higher value.
Experiment [16] in a line: nonspecific potentiation of DAMGO calcium response – cell-based, HEK293 mu-opioid receptor line, counter-screen for TRPC4 allosteric potentiator project, confirmation (AID 449724;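 active = calcium signal rise more than 3 SD above the low-dose agonist control mean, in both duplicate plates and the primary screen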;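 also: HEK293 cells carrying mu-opioid receptor only with no TRPC4 channel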). The conditions noted are these: HEK293 mu-opioid receptor cells, Fluo-4 calcium flux, at 10 µM, compound added before EC20 DAMGO stimulus; stronger effect = higher value.

SMILES strings stand for the structures. For part of these data: Measured potencies and affinities stand elsewhere. Calls of active or inactive are those of the source.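 The calls were made as follows, unless noted: active = membrane potential signal rise above negative control mean plus 3 SD in both duplicates, also active in the earlier TRPC4 screen; inactive = the rest.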

Chain of Short transient receptor potential channel 6 (Mus musculus) (Q61143 whole entry, looked up): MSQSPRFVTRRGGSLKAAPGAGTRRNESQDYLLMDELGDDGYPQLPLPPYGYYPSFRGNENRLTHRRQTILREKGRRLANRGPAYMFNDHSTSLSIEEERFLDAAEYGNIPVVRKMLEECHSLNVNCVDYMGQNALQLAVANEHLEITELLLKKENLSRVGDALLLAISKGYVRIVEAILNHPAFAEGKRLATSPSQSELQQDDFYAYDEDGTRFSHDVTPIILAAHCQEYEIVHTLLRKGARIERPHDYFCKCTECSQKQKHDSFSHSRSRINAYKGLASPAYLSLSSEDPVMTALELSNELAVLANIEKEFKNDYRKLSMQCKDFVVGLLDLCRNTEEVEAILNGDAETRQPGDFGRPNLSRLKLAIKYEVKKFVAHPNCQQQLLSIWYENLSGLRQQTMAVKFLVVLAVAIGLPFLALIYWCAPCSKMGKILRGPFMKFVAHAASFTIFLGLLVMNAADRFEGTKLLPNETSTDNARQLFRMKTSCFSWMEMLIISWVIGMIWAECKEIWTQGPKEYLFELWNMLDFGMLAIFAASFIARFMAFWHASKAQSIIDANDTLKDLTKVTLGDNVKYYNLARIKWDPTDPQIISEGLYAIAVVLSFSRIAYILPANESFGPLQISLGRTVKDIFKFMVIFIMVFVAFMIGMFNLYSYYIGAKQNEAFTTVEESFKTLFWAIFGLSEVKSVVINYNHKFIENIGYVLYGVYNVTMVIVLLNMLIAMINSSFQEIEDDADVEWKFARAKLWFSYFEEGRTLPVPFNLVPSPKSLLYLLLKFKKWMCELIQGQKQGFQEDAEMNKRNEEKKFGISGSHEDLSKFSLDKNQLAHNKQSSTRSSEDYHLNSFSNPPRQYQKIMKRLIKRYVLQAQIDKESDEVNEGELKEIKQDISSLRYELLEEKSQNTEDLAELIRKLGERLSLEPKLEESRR
Chain of Short transient receptor potential channel 4 (Mus musculus) (Q9QUQ5 whole entry, looked up): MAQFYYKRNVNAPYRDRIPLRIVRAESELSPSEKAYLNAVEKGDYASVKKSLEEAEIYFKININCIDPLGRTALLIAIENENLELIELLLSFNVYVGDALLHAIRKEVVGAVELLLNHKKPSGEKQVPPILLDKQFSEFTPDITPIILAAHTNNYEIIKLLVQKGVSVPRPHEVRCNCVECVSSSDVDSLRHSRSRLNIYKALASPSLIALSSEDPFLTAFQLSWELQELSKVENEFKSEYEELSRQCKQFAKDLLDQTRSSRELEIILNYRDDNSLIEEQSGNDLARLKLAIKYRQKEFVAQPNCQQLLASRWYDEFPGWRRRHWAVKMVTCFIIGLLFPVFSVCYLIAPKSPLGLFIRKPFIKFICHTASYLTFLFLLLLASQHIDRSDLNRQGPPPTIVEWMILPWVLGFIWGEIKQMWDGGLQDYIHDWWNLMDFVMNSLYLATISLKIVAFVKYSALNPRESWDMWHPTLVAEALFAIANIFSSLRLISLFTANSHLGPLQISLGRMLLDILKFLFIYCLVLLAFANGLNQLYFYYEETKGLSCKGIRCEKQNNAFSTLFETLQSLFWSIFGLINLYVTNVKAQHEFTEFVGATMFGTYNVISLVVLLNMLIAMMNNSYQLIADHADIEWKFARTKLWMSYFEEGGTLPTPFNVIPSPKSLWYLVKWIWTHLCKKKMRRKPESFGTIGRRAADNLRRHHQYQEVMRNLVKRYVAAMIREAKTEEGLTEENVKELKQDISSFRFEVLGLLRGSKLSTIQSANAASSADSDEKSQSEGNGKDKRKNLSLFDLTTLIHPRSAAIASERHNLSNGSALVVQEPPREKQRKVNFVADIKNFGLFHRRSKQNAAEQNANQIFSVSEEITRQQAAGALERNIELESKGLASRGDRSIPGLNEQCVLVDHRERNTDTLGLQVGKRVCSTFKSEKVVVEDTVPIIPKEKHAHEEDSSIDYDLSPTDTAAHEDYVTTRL

Broadly, the inhibition is the percentage by which the read-out fell short of the control. With `CCc1nc2ccccc2n1Cc1ccccc1OC`, the outcome in experiment [1], in [2], in [3], in [4], in experiment [7] and in [8] was inactive. Further, the result in experiment [9], in experiment [10], in [11], in [12], in experiment [14] and in experiment [15] was inactive. The result in experiment [16] was inactive. Further, the inhibition in [5] is 66% (active); in experiment [6], 48% (active); in experiment [13], 43.4% (active).

`Cc1cc(N/N=C/c2ccccc2F)c2ccccc2n1`: the outcome in [1], in [2], in [3], in experiment [4], in experiment [7] and in experiment [8] was inactive. Further, the outcome in experiment [9], in [10], in experiment [11], in [12], in experiment [14] and in experiment [15] was inactive. Further, the result in experiment [16] was inactive. In addition, the inhibition in experiment [5] is 97% (active); in [6], 67% (active); in [13], 13.1% (active).

As for `O=C(O)CN1C(c2ccccc2O)Nc2ccc(Br)cc2C1c1ccccc1` (stereo not given), the outcome in [1], in [2], in experiment [3], in [4], in experiment [7] and in [8] was inactive. In addition, the call in experiment [9], in experiment [10], in experiment [11], in [12], in experiment [14] and in experiment [15] was inactive. Moreover, the outcome in experiment [16] was inactive. The inhibition in experiment [5] is 96% (active); in [6], 45% (active); in experiment [13] it was 13.5% (active).

As to `Cc1nn(-c2cccc(Cl)c2)c2nc(C(F)(F)F)[nH]c(=O)c12`, the result in experiment [1], in experiment [2], in experiment [3], in experiment [4], in experiment [7] and in [8] was inactive. Moreover, the result in [9], in experiment [10], in experiment [11], in [12], in experiment [14] and in experiment [15] was inactive. Besides, the outcome in experiment [16] was inactive. Also, the inhibition in experiment [5] is 95% (active); in experiment [6] it was 56% (active); in [13] it was 34.8% (active).

Regarding `Cc1cc(C)c2c(=O)n(CC(=O)NCCCN3CCN(c4ccccc4F)CC3)sc2n1`, the result in experiment [1], in experiment [2], in [3], in [4], in experiment [7] and in [8] was inactive. Moreover, the call in [9], in experiment [10], in experiment [11], in experiment [12], in experiment [13] and in experiment [14] was inactive. Also, the result in [15] and in experiment [16] was inactive. Further, the inhibition in [5] is 90% (active); in experiment [6], 55% (active).

With `CCCCC(=O)N(c1ccc(C(=O)O)cc1)c1nc(-c2ccc(Cl)cc2)c(CC)s1`, the result in experiment [1], in experiment [2], in experiment [3], in [4], in experiment [6] and in experiment [7] was inactive. Besides, the outcome in experiment [8], in [9], in experiment [10], in experiment [11], in [12] and in experiment [14] was inactive. In addition, the result in experiment [15] and in experiment [16] was inactive. Moreover, the inhibition in [5] was 52% (active); in experiment [13], 17.1% (active).

For `Cc1nn(C(=O)c2cccnc2)c(C)c1Sc1ccccc1`, the result in experiment [1], in experiment [2], in experiment [3], in [4], in [6] and in experiment [7] was inactive. For the same compound, the result in experiment [8], in experiment [9], in experiment [10], in experiment [11], in experiment [12] and in experiment [14] was inactive. Also, the outcome in [15] and in [16] was inactive. Besides, the inhibition in experiment [5] is 92% (active); in experiment [13], 16.5% (active).

For `COc1cccc(Cn2c(Oc3ccccc3)nc3c2c(=O)n(C)c(=O)n3C)c1`, the result in experiment [1], in experiment [2], in experiment [3], in experiment [4], in experiment [7] and in [8] was inactive. Besides, the outcome in [9], in [10], in experiment [11], in experiment [12], in experiment [14] and in experiment [15] was inactive. For the same compound, in [16], the outcome was inactive. For the same compound, the inhibition in experiment [5] is 81% (active); in experiment [6], 43% (active); in experiment [13], 40.4% (active).

Regarding `Cc1c(CN2CCC(n3nccc3NC(=O)CCc3ccccc3)CC2)cnn1C`, the outcome in experiment [1], in experiment [2], in experiment [3], in [4], in [7] and in [8] was inactive. Moreover, the call in experiment [9], in [10], in experiment [11], in [12], in experiment [13] and in experiment [14] was inactive. The result in [15] and in [16] was inactive. The values for the inhibition in experiment [5] and in experiment [6] were 94% (active) and 68% (active), respectively.

As to `Cc1cc(OCC(=O)Nc2ccc(N3CCN(C)CC3)cc2)ccc1Cl`, the result in experiment [1], in experiment [2], in [3], in [4], in [6] and in experiment [7] was inactive. The result in experiment [8], in [9], in experiment [10], in experiment [11], in experiment [12] and in experiment [13] was inactive. Further, the result in [14], in experiment [15] and in [16] was inactive. Besides, in experiment [5], the inhibition was 79% (active).

Turning to `Cc1ccc(C(=O)C2=C(O)C(=O)N(Cc3cccnc3)C2c2ccc(Cl)c(Cl)c2)o1` (stereo not given), the outcome in experiment [1], in experiment [2], in [3], in experiment [4], in experiment [6] and in experiment [7] was inactive. Also, the outcome in experiment [8], in experiment [9], in experiment [10], in [11], in experiment [12] and in experiment [14] was inactive. The result in [15] and in experiment [16] was inactive. Moreover, the inhibition is 90% (active) in experiment [5] and 32.8% (active) in [13].

As to `COc1cccc(NC(=O)CCC(=O)N2CC(C)Oc3ccc(C)cc32)c1` (stereo not given), the result in [1], in [2], in experiment [3], in experiment [4], in [6] and in experiment [7] was inactive. Moreover, the result in experiment [8], in [9], in experiment [10], in experiment [11], in experiment [12] and in experiment [14] was inactive. Further, the outcome in experiment [15] and in experiment [16] was inactive. Moreover, the inhibition was 85% (active) in experiment [5] and 42.1% (active) in experiment [13].

In the case of `Cc1ccc(-n2nc(-c3cccs3)cc2C(=O)NCC2CCCO2)c(C)c1` (stereo not given), the outcome in experiment [1], in [2], in experiment [3], in [4], in experiment [6] and in experiment [7] was inactive. For the same compound, the result in experiment [8], in experiment [9], in experiment [11], in experiment [12], in experiment [13] and in experiment [14] was inactive. In addition, the outcome in [15] and in experiment [16] was inactive. The inhibition in experiment [5] was 79% (active). Moreover, the activation in experiment [10] was 32% (active).

Consider `Fc1ccccc1CNCCC(Cc1ccccc1)c1ccc2c(c1)OCO2` (stereo not given), for which the result in experiment [1], in experiment [2], in experiment [3], in [4], in experiment [5] and in [6] was inactive. Also, the outcome in experiment [7], in [8], in experiment [9], in experiment [11], in experiment [12] and in experiment [13] was inactive. In addition, the outcome in [14], in experiment [15] and in experiment [16] was inactive. In addition, the activation in [10] was 48% (active).

On to `Cc1ccc(C)c2nc3sc(C(=O)O)cc3cc12`, for which the result in [1], in [2], in experiment [3], in experiment [4], in [6] and in experiment [7] was inactive. Moreover, the outcome in [8], in [9], in experiment [10], in experiment [11], in experiment [12] and in experiment [14] was inactive. The outcome in [15] and in experiment [16] was inactive. In addition, the inhibition in experiment [5] was 83% (active); in experiment [13], 30.9% (active).
